# Most compounds without a hit are left out; they make up all but 3.5% or so of the library.
# KDM4E inh – qHTS Assay for Inhibitors of Human Jumonji Domain Containing 2E (JMJD2E); Lysine-specific demethylase 4E (Homo sapiens), B2RXH2; JMJD2E catalytic domain, FDH-coupled NADH fluorescence (FDH is formaldehyde dehydrogenase); Potency, µM (titrated, usually from 57.1 µM), usual class: inhibitors; actives 1.6% (n = 230,000); active means well fitted inhibition curve with a large enough effect, not every such curve was filed as active; inconclusive means small, poorly fitted or top-dose-only effect, or another doubt; inactive means no such curve, though single readings can be large or run the other way; further: nearly all actives have a fitted effect of over 50% in size
# Target sequence (B2RXH2 1-337 limits assumed): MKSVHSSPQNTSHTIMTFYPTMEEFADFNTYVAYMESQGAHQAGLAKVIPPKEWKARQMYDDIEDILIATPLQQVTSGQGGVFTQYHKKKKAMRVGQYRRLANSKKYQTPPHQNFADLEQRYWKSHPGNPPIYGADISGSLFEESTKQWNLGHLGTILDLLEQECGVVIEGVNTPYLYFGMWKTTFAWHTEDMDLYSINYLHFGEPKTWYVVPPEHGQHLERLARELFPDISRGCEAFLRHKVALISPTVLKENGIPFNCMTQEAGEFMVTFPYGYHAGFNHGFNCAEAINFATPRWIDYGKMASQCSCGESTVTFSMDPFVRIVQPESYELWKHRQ
# TRb-SRC2 inh – qHTS for Inhibitors of the Interaction of Thyroid Hormone Receptor and Steroid Receptor Coregulator 2. actives 0.065% (n = 280,000). TRbeta-SRC2 peptide binding, fluorescence polarization; receptor liganded with 1 µM T3. Potency, µM (titrated, usually from 106 µM), usual class: inhibitors. AID 1469, 2008. Thyroid hormone receptor beta (Homo sapiens), P10828; further: nearly all actives have a fitted effect of over 50% in size
#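 A fluorescence polarization screen tested compounds at multiple concentrations against complex formation between 0.6 uM TRb ligand-binding domain and 20 nM Texas Red SRC2 peptide, with 1 uM T3 present; readout after 5 hr.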
# Tau fibril FP – qHTS for Inhibitors of Tau Fibril Formation, Fluorescence Polarization; Microtubule-associated protein tau (Homo sapiens), P10636; K18 P301L tau heparin fibrillization, Alexa594 FP, 6 h; Potency, µM (series often up to 57.7 µM), hits mostly inhibitors; actives 0.39% (n = 280,000); further: nearly all actives have a fitted effect of over 55% in size
# Target sequence (P10636 561-689 P618L limits assumed): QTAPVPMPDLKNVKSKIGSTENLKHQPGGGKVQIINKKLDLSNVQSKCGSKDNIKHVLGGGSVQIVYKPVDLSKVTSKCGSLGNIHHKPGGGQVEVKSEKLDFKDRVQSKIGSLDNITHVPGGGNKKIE
#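 FP of Alexa 594-tau after heparin (20 uM) induction. Substrate: human K18 P301L, 15 uM unlabeled, 0.24 uM labeled. Buffer 100 mM sodium acetate pH 7. 6 hr, 37 C.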
# Tau fluor cs – Counterscreen qHTS for Inhibitors of Tau Fibril Formation, Fluorescence Polarization; actives 0.93% (n = 280,000); tau K18 P301L Alexa594 fluorescence, heparin fibrillization; Potency, µM (doses to about 57.7 µM); further: nearly all actives have a fitted effect of over 55% in size
#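 Human K18 P301L tau (15 uM unlabeled plus 0.24 uM Alexa 594-labeled, final) in 100 mM sodium acetate pH 7 was mixed with compound and 20 uM heparin and incubated 6 hr at 37 C.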
# Tau ThT inhib – qHTS for Inhibitors of Tau Fibril Formation, Thioflavin T Binding; Microtubule-associated protein tau (Homo sapiens), P10636; recombinant tau K18 P301L (four-repeat tau fragment), heparin-induced fibrillization, ThT fluorescence; Potency, µM (top dose mostly 57.4 µM), usual class: inhibitors; actives 2.1% (n = 270,000); further: nearly all actives have a fitted effect of over 55% in size
#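 K18 P301L tau (15 uM + 0.24 uM Alexa 594-tagged), heparin 20 uM, NaOAc pH 7, 6 h 37 C; ThT 30 uM, 1 h RT, ex 450/em 510 nm.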
# TexasRed fluor – Total Fluorescence Counterscreen for Inhibitors of the Interaction of Thyroid Hormone Receptor and Steroid Receptor Coregulator 2; TRb/SRC2 Texas Red total fluorescence interference; Potency, µM (series often up to 106 µM); actives 0.29% (n = 280,000); AID 1479, 2009; active means well fitted curve in either direction with a large enough effect; inconclusive means small, poorly fitted or top-dose-only effect
#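 Human TRb ligand-binding domain at 0.6 uM with 20 nM Texas Red SRC2 peptide in Tris buffer containing 1 uM T3 and 5% DMSO, incubated with compound 5 h at ambient temperature. Total fluorescence (555/632 nm) calculated as parallel + 2 × perpendicular.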
# Hits are given with their value; n = inactive; u = inconclusive; x = no result shown; ! = not confirmed by another sample; [ ] = remark or other dose. Unless noted, the call rests on the fitted dose curve; in most records, active means well fitted curve in the direction sought with a large enough effect; inconclusive means small, poorly fitted or top-dose-only effect, or another doubt; inactive means no such curve, though single readings can be large; an effect the other way counts as inactive or inconclusive.
SMILES,KDM4E inh,TRb-SRC2 inh,Tau fibril FP,Tau fluor cs,Tau ThT inhib,TexasRed fluor
Oc1ccccc1/C=N/Nc1nccnc1Cl,25µM,n,n,n,n,n
CC(=NCc1ccco1)c1c(O)n(C2CCCCC2)c(=O)[nH]c1=O,n,n,n,n,n,n
C=CCNc1oc(/C=C/c2ccccc2)nc1C#N,u,n,n,n,n,n
CCc1cc(=O)[nH]c(SCc2nc(-c3ccccc3C)no2)n1,x,n,n,n,u,n
O=C(c1ccccc1Cl)N1CCCC(c2nc3c(nnn3Cc3ccccc3)c(=O)[nH]2)C1 (stereo unspecified),n,n,n,n,n,n
O=C(NCCn1cc(SCc2ccc(C(F)(F)F)cc2)c2ccccc21)c1cccs1,x,n,n,5.6µM[quencher],u,n
CCOc1ccc(/C=N/NC(=S)NC2CC3CC2C2C=CCC32)cc1 (stereo unspecified),n,n,n,n,n,n
O=C(Nc1cccc(Cl)c1)c1ccc(NCCCN2CCOCC2)c([N+](=O)[O-])c1,n,n,n,u,14.1µM,n
O=C(/C=C/c1ccco1)Nc1ccc(N2CCCC2)cc1,n,n,n,n,2.2µM,n
O=C(/C=C/C(=O)Oc1ccccc1C(=O)O)Oc1ccccc1C(=O)O,u,n,25µM,n,25µM,n
CCN(CC)C(=O)C1CCCN(C(=O)Nc2ccc3nsnc3c2)C1 (stereo unspecified),n,n,u,n,14µM,n
Cc1[nH]c2ccccc2c1CCN(Cc1cccs1)C(=S)Nc1ccccc1,n,n,n,11.2µM[quencher],n,n
Cc1ccc(C)c(N2CCN(S(=O)(=O)c3cc(C(=O)Nc4ccc(Oc5ccccc5)cc4)ccc3F)CC2)c1,x,n,u,n,n,n
CCC1CN(C(=O)N2CCC(C(=O)N3CCN(c4cc(C)ccc4C)CC3)CC2)c2ccccc2O1 (stereo unspecified),x,n,n,u,n,n
CC(Oc1ccccc1)C(=O)Nc1c(C(=O)Nc2cccc(F)c2)oc2ccccc12 (stereo unspecified),x,n,10µM,u,n,n
Cc1ccc(NC(=O)c2ccccc2NC(=O)Cc2ccccc2)cc1,n,n,u,u,n,n
CCc1ccc2oc(-c3cc(NC(=O)c4cccs4)ccc3Cl)nc2c1,x,n,12.6µM,u,n,n
Cc1cc(C)n(S(=O)(=O)c2ccc(C(C)(C)C)cc2)n1,n,n,n,n,n,n
COc1cc(OC)c(C2Nc3ccccc3-c3nnc(SCc4ccccc4)nc3O2)cc1OC (stereo unspecified),x,n,n,n,u,n
CCc1ccc(C2C(C#N)=C(N)SC(N)=C2C#N)s1,u,n,u,u,14µM,n
COc1cc(/C=N\NC(=O)CN2CCOCC2)ccc1OCC(=O)Nc1ccc(C)c(C)c1,n,n,n,n,u,n
COc1cccc(N2C(=O)CC(Nc3ccc(N4CCOCC4)cc3)C2=O)c1 (stereo unspecified),n,n,n,n,14µM,n
CCCCC(=Nc1ccc(N)cc1)C1=C(O)C(C(=O)OC)C(C)(C)CC1=O (stereo unspecified),u,u,25µM,7.9µM[quencher],10µM,u
O=C(O)/C=C\C(=O)Nc1ccccc1C(=O)N1CCN(c2ccc(Cl)cc2)CC1,n,n,n,n,n,n
Cn1ncc2c(Nc3ccc(Br)cc3)nc(Nc3ccc(Br)cc3)nc21,u,n,10µM,u,u,n
SMILES,KDM4E inh,TRb-SRC2 inh,Tau fibril FP,Tau fluor cs,Tau ThT inhib,TexasRed fluor
O=c1[nH]n2c(=O)c3c([nH]c2c1N=Nc1cccc(C(F)(F)F)c1)CCCC3,n,n,n,n,2.8µM,n
COc1ccc(OC)c2c1C(=O)c1ccccc1C2=O,u,n,u,n,35µM,n
NS(=O)(=O)c1ccc(N/N=C/c2ccc(C(=O)O)cc2)c([N+](=O)[O-])c1,n,n,n,n,11µM,n
C=CCOc1c(CNc2ccc3[nH]c(=O)[nH]c3c2)cccc1OC,20µM,n,n[2.34 µM],n,n,n
Cc1ccc(Nc2nc(-c3c(C)nc4ccccn34)cs2)cc1,u,n,u,10µM[quencher],11µM,n
CCCCC1=CC2=C(c3ccco3)C(=O)C(C)(OC(=O)c3ccc(OC)cc3)C(=O)C2=CN1Cc1ccc(OC)cc1 (stereo unspecified),n[11.4 µM],n[11.2 µM],u,n[11.6 µM],14µM!,n[11.2 µM]
O=C(O)c1cc(N(Cc2ccccc2O)Cc2cc(O)ccc2O)ccc1O,x,n,n,u,18µM,n
Cc1cc(C(=O)N/N=C/c2cc(N=Nc3ccccc3)ccc2O)n[nH]1,5µM,n,n,u,7.1µM,u
COc1ccc(/C=C2\SC(=S)N(C(Cc3ccccc3)C(=O)O)C2=O)cc1 (stereo unspecified),n,n,n,n,u,n
CCOC(=O)Cc1ccc(NC(=O)NC(C)c2c(-n3cccc3)sc(C)c2C)cc1 (stereo unspecified),x,n,u,u,n,n
COc1cccc(CNC(=O)CCC(=O)N2CC(C)Sc3ccccc32)c1 (stereo unspecified),x,n,n,n,n,n
Cc1ccc(C2Nc3ccccc3-c3nc4ccccc4n32)o1 (stereo unspecified),n,n,u,32µM[quencher],u,n
COc1c(C)cc(Br)cc1C(=O)Nc1ccc(Cc2ccncc2)cc1,n,n,n,n,u,n
Cc1nc2ccc(S(=O)(=O)NCC(=O)N3CCN(c4ccccc4)CC3)cc2s1,n,n,n,n,n,n
Cc1ccoc1C(=O)NCCNc1ccc(Cl)cc1[N+](=O)[O-],n,n,n,n,11.2µM,n
COC(=O)c1ccc(-c2nc3cc(N)ccc3o2)cc1,n,n,n,n,5µM,n
CCOC(=O)c1cc(C)n(CC2CCC(C(=O)Nc3ccc(OC)c(OC)c3)CC2)c1C (stereo unspecified),x,n,n,n,n,n
Cc1cc(C(=O)N/N=C/c2ccccn2)n[nH]1,u,n,n,n,n,n
Cc1cc(Nc2ncc(Cl)cc2Cl)n[nH]1,n,n,n,n,n,n
CCOc1ccccc1NC(=O)Cn1c(-c2ccc(Cl)cc2)noc1=O,n,n,n,n,n,n
Cc1ccc2nc(N3CCN(c4cccc(C)c4C)CC3)c3nnnn3c2c1,3.5µM,n,n,n,n,n

# Screening data deposited in PubChem BioAssay by National Center for Advancing Translational Sciences (NCATS).
